According to PubChem BioAssay (NCATS):
The other results are listed elsewhere or left out. Records with an inconclusive call do not appear. Unmarked numbers belong to inactive results. Active and inactive are the calls of the source. The call rests on the fitted dose curve.
On the % scale 0 is the no-effect control and ±100 the full control effect; potency means the concentration at half of the fitted maximal effect.

What follows are compounds tested against Papain (Carica papaya) (UniProt P00784) (assay: Selectivity profile for inhibitors of NSP2Pro chikungunya virus (CHIKV): Papain Counterscreen (AID 1964104)). Conditions: purified papain protease activity, enzymatic inhibition; series mostly up to 51 µM; activity change, negative = inhibition: at the top concentration.
Sequence of Papain (Carica papaya) (P00784 whole entry, looked up): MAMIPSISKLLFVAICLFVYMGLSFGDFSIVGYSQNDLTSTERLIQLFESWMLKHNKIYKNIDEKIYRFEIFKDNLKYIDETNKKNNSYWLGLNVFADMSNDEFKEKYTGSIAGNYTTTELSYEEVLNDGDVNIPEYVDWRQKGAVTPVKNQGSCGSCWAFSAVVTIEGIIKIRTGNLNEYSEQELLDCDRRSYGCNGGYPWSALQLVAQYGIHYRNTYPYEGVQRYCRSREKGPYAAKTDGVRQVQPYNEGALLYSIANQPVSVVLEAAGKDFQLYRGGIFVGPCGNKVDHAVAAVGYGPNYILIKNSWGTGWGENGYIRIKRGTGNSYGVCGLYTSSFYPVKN
Description: PI: Natalia J. Martinez Ph.D.
National Center for Advancing Translational Sciences (NCATS),
National Institute of Health (NIH), Rockville, Maryland
Chikungunya virus (CHIKV) is a mosquito-borne RNA virus that has emerged as one of the most important global arboviral threats in the last decade. Although the first CHIKV vaccine has recently been FDA approved for use in healthy adults at increased risk, to date, there are no available antiviral drugs for CHIKV infection. CHIKV nsP2 protease plays a crucial role in the processing of the viral polypeptide precursor to release enzymes required for viral replication, thus making it a promising drug target for antiviral discovery. Here, we established a high-throughput pipeline to identify small molecule inhibitors of nsP2 proteolytic activity. The pipeline is composed of a suite of 1,536-well in vitro assays to support quantitative high-throughput (qHTS) screening campaigns. Specifically, we developed a fluorescence resonance energy transfer (FRET)-based assay using a fluorogenic peptide substrate encompassing an endogenous cleavage site and purified recombinant protease domain (nsP2pro). Using this assay, we interrogated ~37,000 small molecules, including those in drug repurposing libraries as well as chemically diverse and medicinal chemistry-friendly compounds. Hits were selected for follow-up validation against full-length nsP2 and an additional peptide. FRET-based 1,536-well assays for papain, hepatitis C virus NS3-4A, and human furin proteases were implemented to characterize compound selectivity. […] Novel compounds were identified to be potential nsP2 inhibitors and molecular docking analyses were performed to explain the binding mode of selected hits. In vitro antiviral activity was evaluated for a subset of compounds using a high-throughput CHIKV infection assay. To our knowledge, the pipeline presented here is unprecedented for CHIKV antiviral discovery research.
PROTOCOL TABLE (as described by Inglese J, Shamu CE and Guy RK. 2007)
SEQUENCE No. (e.g., 1, 2, 3, etc.); […] (e.g., Cells, Incubation, Reagent, etc.); VALUE; DESCRIPTION.
1a; Reagent; 3 uL; Papain in assay buffer.
1b; Reagent; 3uL; Assay buffer
2; Compound; 17 nL; Echo 655 acoustic dispenser (Beckman Coulter).
3; Incubation; 15 min; room temperature in the dark.
4: Reagent; 1 uL; Z-FR-AMC in assay buffer.
5; Incubation; 15 sec, 271g; centrifugation.
6; Detection; Fluorescence; time 0, Viewlux microplate reader (PerkinElmer) 355 nm excitation, 460 nm emission
7; Incubation; 10 min; room temperature
8; Detection; Fluorescence; time 10; ViewLux microplate reader (PerkinElmer), 355 nm excitation, 460 nm emission.
NOTES (numbers refer to sequence numbers above).
1a. Medium-binding black solid-bottom Greiner plates (cat. 789176-F). Dispense 3 uL of 1.33X papain in assay buffer (100 mM sodium acetate, pH 5.5, 5 mM dl-cysteine, 0.01% Tween-20 v/v) to columns 1, 2, 5-48 via Wako/Kalypsys dispenser. Papain (cat. P4762, Sigma) was dispensed to produce 5 nM final concentration. Enzyme solution kept on ice during experiment. Prepare papain as 50% glycerol (v/v) at final concentration of 10 mg/mL (427 uM, 100 U/mL). Sources: microplates (Greiner 789176-F), papain (Sigma P4762), sodium acetate (Bioworld 40120009-2), cysteine (Sigma 861677), Tween-20 (Sigma P1379), water (GIBCO 10977-015; Gibco).
1b. Dispense 3 uL of assay buffer (100 mM sodium acetate, pH 5.5, 5 mM dl-cysteine, 0.01% Tween-20 v/v) to columns 3 and 4 via Wako/Kalypsys dispenser. Assay buffer solution kept on ice during experiment.
2. Compound addition by single pin transfer (17 nL) using Wako pintool. Compound solutions in source plate: 169 nM to 10 mM DMSO stock solutions. Final concentrations: 0.664 nM to 39.2 uM, respectively. Final DMSO concentration: 0.5% (v/v).
3. RT incubation. Kalypsys lids used as microplate coverings. Protected from light.
4. […]
In the case of `COC([CH2][Hg])CNC(=O)c1ccccc1OCC(=O)O` (stereo unspecified), the “activity change, negative = inhibition” value was -5.61%. For `CCOc1ccc(NC(=O)c2c(NC(=O)Cc3ccccc3)sc3c2CCC(C)C3)cc1` (stereo unspecified), the “activity change, negative = inhibition” value was -1.65%. For `O=C(O)c1cccc(-n2[nH]c(-c3ccccc3)cc2=O)c1`, the “activity change, negative = inhibition” value was -4.53%. In the case of `CCc1ccccc1NC(=O)c1cnn(-c2ccc(F)cc2)c1C1CCNCC1`, the “activity change, negative = inhibition” value was -3.43%. With `CCOc1ccc(NC(=O)c2c(NC(=O)Cc3ccccc3)sc3c2CCCCC3)cc1` the “activity change, negative = inhibition” value was -3.23%. `Cc1c(S(=O)(=O)O)oc2c1C(=O)C(=O)c1c-2ccc2c1CCCC2(C)C` was tested, and the Potency was 18.3 µM (active). For `CCC(C)C(=O)OC1C(C)C2(O)C(C=C(CO)CC3(O)C(=O)C(C)=CC32)C2C(C)(C)C12OC(=O)C(C)C` (stereo unspecified), the “activity change, negative = inhibition” value was -20.1% [at 17.2 µM]. `CO[C@]1(NC(=O)CSC(F)F)C(=O)N2C(C(=O)O)=C(CSc3nnnn3CCO)CO[C@H]21` was tested, and the Potency was 6.51 µM (active). For `Cc1ccc(N[S+](=O)([O-])c2cc3c(cc2N[C@@H](C)CO)NC(=O)CC3)cc1N[C@@H](C)CO`, the “activity change, negative = inhibition” value was 82.5%. `C[C@@H]1[C@H](O)[C@@H]2OC(=O)C3=C2[C@H](CCC3)[C@@]12C[C@@H](c1ccoc1)OC2=O` was tested, and the “activity change, negative = inhibition” value was -2.31% [at 33.5 µM]. With `C[C@@H]1O[C@@H](O[C@@H]2[C@@H](O)[C@H](OCCc3ccc(O)c(O)c3)O[C@H](CO[C@@H]3O[C@H](CO)[C@@H](O)[C@H](O)[C@H]3O)[C@H]2OC(=O)/C=C/c2ccc(O)c(O)c2)[C@H](O)[C@H](O)[C@H]1O` the “activity change, negative = inhibition” value was -16%. With `CCOc1ccc(N(Cc2ccccc2)C(=O)c2nc(S(C)(=O)=O)ncc2Cl)cc1` the “activity change, negative = inhibition” value was -4.78%. `Cn1nnnc1Sc1ncnc2n[nH]c(-c3cccc(S(C)(=O)=O)c3)c12` was tested, and the “activity change, negative = inhibition” value was -21.7% [at 500 µM]. In the case of `C[C@@H]1C[C@@H](O)[C@@]23CO[C@]2(CO)C[C@@H](O)CC3[C@@]12CC(c1ccoc1)OC2=O` (stereo partly specified), the “activity change, negative = inhibition” value was -1.13% [at 33.5 µM]. With `Oc1ccc(OC2CCCCO2)cc1` (stereo unspecified) the “activity change, negative = inhibition” value was -2.72%. With `CC(=O)N[C@@H](C(=O)O[C@H]1CCC(C)(C)[C@@H]2CCC3=C(COC3=O)[C@@]12C)C(C)C` the “activity change, negative = inhibition” value was -9% [at 33.5 µM].
